36 compounds from PubChem BioAssay AID602192 (The Scripps Research Institute Molecular Screening Center, 2012) can be followed below.

Out of some 2,400 compounds screened, about 750 (31%) were called active.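 Rule for the calls: active = mean activation across replicates above the hit cutoff set in the earlier primary screen (cut at about 8% in these data); inactive = the rest.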 Not all results are given here.

Sequence of Melanocortin receptor 4 (Homo sapiens) (P32245 whole entry, looked up): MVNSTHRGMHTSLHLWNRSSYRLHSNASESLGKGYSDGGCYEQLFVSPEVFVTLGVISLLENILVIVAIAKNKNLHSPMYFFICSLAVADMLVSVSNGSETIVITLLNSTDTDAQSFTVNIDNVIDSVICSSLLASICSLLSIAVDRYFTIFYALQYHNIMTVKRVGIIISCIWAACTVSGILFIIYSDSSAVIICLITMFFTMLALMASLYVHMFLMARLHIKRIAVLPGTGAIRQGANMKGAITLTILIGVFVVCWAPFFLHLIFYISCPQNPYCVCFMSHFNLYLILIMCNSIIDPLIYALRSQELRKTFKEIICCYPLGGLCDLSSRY

The assay has as its target Melanocortin receptor 4 (Homo sapiens) (UniProt P32245). Description: activators of MC4R arrestin recruitment – cell-based, luminescence, U2OS, confirmation (AID 602192). Particulars: U2OS MC4R beta-arrestin recruitment, at 8.9 µM, active compounds read high, scaled DMSO 0%, Melanotan II 100%. (Arrestin recruitment assays detect the binding of arrestin to an activated receptor.)
As for `Cc1ccc(Nc2nnc(SCc3ccccc3)s2)cc1`, the activation was 9.35% (active). With `O=C(Nc1ccc2oc(-c3ccc4ccccc4c3)nc2c1)c1cccs1`, the activation is 3.96% (inactive).

As to `COc1ccc2sc(-c3ccc(S(C)(=O)=O)cc3)c(C#Cc3cncn3C)c2c1`, the activation is 27.1% (active). Take `CCOc1ccc(/C=C/C(=O)OCC(=O)c2ccccc2OC)cc1OC`: the activation is 4.4% (inactive). For `O=C(OCc1cn(-c2ccc(Cl)c(Cl)c2)nn1)c1ccccc1Cl`, the activation is -2.69% (inactive).

Turning to `Clc1ccccc1Nc1nc(NCc2cccs2)nc2ccsc12`, the activation is 2.53% (inactive).

Consider `COc1ccc(S(=O)(=O)N/N=C\c2ccc(OC)c(COc3ccc(C)cc3[N+](=O)[O-])c2)cc1`, for which the activation is 1.84% (inactive).

As to `NC(N)=Nc1nc(-c2ccccc2)c2cc(Cl)ccc2n1`, the activation was 19.8% (active). With `COc1ccc(Cl)cc1-n1c(C)cc(C(=O)OCC(=O)N2CC(=O)Nc3ccccc32)c1C` the figure was 10.5% (active); with `COc1cccc(CNC(=O)c2nnn(CC(=O)Nc3cc(Cl)ccc3C)c2N)c1`, 2.75% (inactive). For `Cc1ccc([C@H]2C[C@H](O)[C@@H](n3cc(COC(=O)c4ccccc4)nn3)CN2C(=O)C2CCCCC2)cc1`, the activation was 1.84% (inactive). As to `COc1cc(/C=C2\Oc3ccc(C#Cc4ccc(O)cc4)cc3C2=O)cc(OC)c1`, the activation was 17.7% (active). Take `Cc1cccc(C)c1OC(=O)CSc1nnc(-c2ccccc2)o1`: the activation is 2.94% (inactive). `CN(C)CCCN(C(=O)c1ccc(S(=O)(=O)N2CCCCCC2)cc1)c1nc2ccc(Br)cc2s1`: the activation was 15.3% (active). For `COc1ccc(Cn2c(C)c(C)c(C#N)c2NC(=O)Nc2ccc(F)cc2)cc1` the value was 2.83% (inactive); for `CCn1c(SCC(=O)Nc2cccc(F)c2)nnc1-c1cc2cc(Br)ccc2o1`, 2.27% (inactive); for `COc1ccc(C(=O)n2nc(-c3ccc(C)cc3)nc2N)cc1OC`, 0.77% (inactive). For `COC(=O)c1sccc1NC(=O)CCC1CCCC1` the value was 0.35% (inactive); for `Clc1ccc(Nc2ncnc3c2nnn3Cc2ccccc2)cc1`, -0.43% (inactive). `Cc1cc(/C=C(/C#N)C(=O)Nc2ccc(Cl)cc2)c(C)n1-c1cccnc1`: the activation is 0.76% (inactive). Regarding `COc1ccc(Nc2oc(-c3ccccc3Cl)nc2C#N)cc1`, the activation is 6.82% (inactive). For `CCOC(=O)c1nn(-c2ccccc2F)c2nc(Nc3ccccc3)cc(=O)n12`, the activation was 2.15% (inactive).

As for `CCOC(=O)c1[nH]c2c(c1-c1ccccc1)C(=O)CC(c1ccc(Cl)cc1)C2` (stereo unspecified), the activation was 2.82% (inactive). Turning to `COc1ccc(/C=N/NC(=O)Nc2ccc3nsnc3c2)c(OC)c1`, the activation is -0.12% (inactive). As to `Cc1ccc2nc(-c3ccncc3)cc(C(=O)Nc3ccc(OC(F)F)cc3)c2c1`, the activation is 1.63% (inactive). Turning to `CSc1nc2sc3c(c2c(=O)[nH]1)CCc1ccccc1-3`, the activation is 9.67% (active).

For the compound `COCCNc1nc(Nc2ccccc2Cl)c2sc(-c3ccccc3)cc2n1`, the activation is 11.8% (active).

For the compound `Cc1ccc(-n2nc3cc(Cl)c(NC(=O)c4ccco4)cc3n2)cc1`, the activation was 0.27% (inactive).

As for `CCN1CCN(CCNC(=O)c2ccc(/C=C3/Sc4ccccc4N(Cc4cccc(C)c4)C3=O)cc2)CC1`, the activation is 9.47% (active).

On to `O=C(CCCCCn1c(=S)[nH]c2cc3c(cc2c1=O)OCO3)N1CCN(c2ccc(F)cc2)CC1`, for which the activation was 5.47% (inactive).

For the compound `Cc1ccc(C(=O)Nc2ccc(NC(=O)c3cccs3)cc2)c(C)c1`, the activation was 2.47% (inactive).

On to `COc1ccccc1NC(=O)Nc1nnc(Cc2ccc(F)cc2)s1`, for which the activation is 4.89% (inactive).

As for `O=C(CCCCCN1C(=O)c2cccc3cccc(c23)C1=O)NCc1ccco1`, the activation was 6.44% (inactive). Consider `O=C1N/C(=C/c2cccn2-c2ccccc2)C(=O)N1c1cccc(Cl)c1`, for which the activation is 13.2% (active).

Turning to `O=C(NC(=S)Nc1cccc2c(O)cccc12)c1cccc(Br)c1`, the activation is 14.4% (active). As for `CCN(CC)c1ccc(C(=O)N/N=C/c2ccc(N3CCOCC3)cc2)cc1`, the activation was 3.23% (inactive).
